# In PubChem BioAssay (NCI):
# About 83,000 compounds went through this panel and 20% of them were active in at least one assay; those are over-represented in the sample as a whole.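 Plates (96-well) were seeded with cells, treated with compound at one concentration, and incubated for 48 hours before percent growth was determined.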 A number with no mark means an inactive call. Calls of active or inactive are those of the source. The calls were made as follows: active = growth percent below 10; inactive = the rest.
# What was measured:
# Assay in all cases: NCI-60 one-dose screen, 48 h (100 = growth as untreated, 0 = no growth, -100 = all killed)
# Conditions in all cases: 10 µM unless noted
# [1] = system: HCT-15 colon
# [2] = system: HT29 colon
# [3] = system: SNB-75 CNS
# [4] = system: SNB-19 CNS
# [5] = system: U251 CNS
# [6] = system: PC-3 prostate
# [7] = system: UACC-62 melanoma
# [8] = system: LOX IMVI melanoma
# [9] = system: SK-MEL-28 melanoma
# [10] = system: SK-MEL-2 melanoma
# [11] = system: EKVX NSCLC
# [12] = system: SN12C renal
# [13] = system: UO-31 renal
# [14] = system: TK-10 renal
# [15] = system: ACHN renal
# [16] = system: A498 renal
# [17] = system: CCRF-CEM leukemia
# [18] = system: MOLT-4 leukemia
Structure (SMILES),growth [1],growth [2],growth [3],growth [4],growth [5],growth [6],growth [7],growth [8],growth [9],growth [10],growth [11],growth [12],growth [13],growth [14],growth [15],growth [16],growth [17],growth [18]
N#Cc1nnn(-c2ccc(S(N)(=O)=O)cc2)c1NCC(=O)c1ccccc1,98.3%,95.5%,80%,92.2%,93.6%,84.1%,96%,94.1%,111%,97.8%,90.9%,97.1%,78.9%,107%,99.5%,101%,83.6%,89.9%
Cc1cc(N[C@@H]2CCC[C@H](Nc3ccnc4cc(Cl)ccc34)C2)nc(N2CCCCCC2)n1,-73.2% (active),-59.9% (active),-83.7% (active),-22.2% (active),-92.6% (active),-67.7% (active),-90.2% (active),-86.3% (active),-80.3% (active),-75.7% (active),7.62% (active),-74.8% (active),-95.6% (active),-67.7% (active),-85.5% (active),-87.6% (active),-23.1% (active),-18.5% (active)
Clc1ccc2c(NCCCNc3nc(-n4ccnc4)nc4ccccc34)ccnc2c1,87%,75.1%,71.1%,92.1%,83.5%,73.3%,94.3%,82.1%,93.1%,103%,70.3%,84.4%,78.8%,102%,97.7%,78.2%,75.2%,68%
COc1ccc(SC2c3ccc(C)cc3Oc3nc(N)c(C#N)c(N)c32)cc1 (configuration not stated),-79.9% (active),-65.1% (active),-45.5% (active),-69.3% (active),-93.3% (active),-67.9% (active),-46.2% (active),-94.3% (active),-82.3% (active),-59.8% (active),-10.8% (active),-94.3% (active),-95.9% (active),-97.9% (active),-98.1% (active),28.7%,-33.5% (active),-24.7% (active)
CN(C)c1ccc(N=Nc2ccccn2)c(O)c1,31.6%,24.1%,42.7%,18.6%,11.7%,33.8%,-28.3% (active),8.14% (active),32.8%,27.1%,17%,11.3%,-8.47% (active),38.9%,6.69% (active),48.2%,2.26% (active),2.31% (active)
COc1cc2c(cc1OC)C(Sc1ccc(SC)cc1)c1c(nc(N)c(C#N)c1N)O2 (configuration not stated),-71.5% (active),-55.2% (active),-54.5% (active),-77.9% (active),-99.3% (active),-75.8% (active),-61.3% (active),-96.3% (active),-55.5% (active),-63.7% (active),-45.6% (active),-88% (active),-99.7% (active),-95.7% (active),-86.4% (active),-6.98% (active),-32.7% (active),-26.3% (active)
CCNC(=O)Oc1ccc(/C(=C(\C)c2ccc(Cl)cc2)c2ccc(OCCN(CC)CC)cc2)cc1,1.8% (active),-23.2% (active),45.2%,59.2%,21.1%,31.4%,-68.3% (active),-59% (active),-62.3% (active),38.1%,60.1%,66.1%,25.8%,80.4%,71.3%,85.5%,16.4%,7.99% (active)
Cc1cc(N2CCN(C)CC2)nc(NC2CCCC(Nc3ccnc4cc(Cl)ccc34)C2)n1 (configuration not stated),-35.7% (active),-53.1% (active),-25.6% (active),9.07% (active),-51.4% (active),8.55% (active),-90.7% (active),-81.8% (active),-75.8% (active),-66.7% (active),34.4%,-21% (active),-100% (active),-75.8% (active),-88.6% (active),54.5%,-26% (active),1.05% (active)
CSc1ccc(SC2c3ccc(C)cc3Oc3nc(N)c(C#N)c(N)c32)cc1 (configuration not stated),-74.3% (active),-65.1% (active),-36.4% (active),-96% (active),-90.8% (active),-76.2% (active),-75.1% (active),-92.6% (active),-86.7% (active),-58.9% (active),-48.6% (active),-98% (active),-99.2% (active),-97% (active),-96.6% (active),4.22% (active),-37% (active),-17.9% (active)
CC1C(/C=N/Nc2ccccc2)C(C#N)(C#N)C1(C#N)C#N (configuration not stated),69.2%,97.6%,71.7%,98.6%,101%,65.9%,5.25% (active),38.7%,100%,85.2%,71.8%,86.5%,52%,130%,44.4%,99.9%,58%,67%
CN1CCN(c2nc(NCCCCNc3ccnc4cc(Cl)ccc34)c3ccccc3n2)CC1,37.4%,4.42% (active),76.9%,53.5%,2.52% (active),66.3%,63.9%,2.66% (active),-0.901% (active),87.3%,80.7%,79.8%,46.1%,73%,74.3%,71.1%,35.3%,43.9%
Cn1ccnc1C(=O)/C=C/c1ccc(CC(=O)Nc2ccccc2)cc1,6.26% (active),5.1% (active),11.3%,10.3%,7.03% (active),25.7%,26.7%,8.77% (active),55%,54.6%,17.6%,16.1%,16%,17.6%,29%,44.9%,2.06% (active),-1.23% (active)
COc1ccc(N=Nc2nccs2)c(O)c1,25.4%,40.2%,81.9%,51.4%,27.8%,42.1%,36.8%,11.5%,81.4%,64.2%,30.9%,50.3%,13.1%,51.3%,18.4%,86.5%,4.6% (active),4.68% (active)
CCc1nc(N)nc(N)c1C#CC(C)c1ccc(-c2ccncc2)cc1Cl (configuration not stated),13.3%,4.74% (active),-9.88% (active),20.9%,13.8%,21.6%,13.2%,13.9%,40.4%,33.3%,25%,18.4%,10.9%,18.8%,14.1%,22.7%,–,10.2%
CCc1nc(N)nc(N)c1C#CC(C)c1cc(-c2ccnc(C)c2)c2oc(C)nc2c1 (configuration not stated),10.7%,6.46% (active),-23.2% (active),7.53% (active),3.52% (active),16.5%,-12.3% (active),-18.8% (active),41.1%,30.1%,19.2%,6.91% (active),9.81% (active),25.2%,9.82% (active),10.8%,0.474% (active),1.69% (active)
CCN(CC)c1ccc2c(c1)Oc1nc(N)c(C#N)c(N)c1C2Sc1ccc(SC)cc1 (configuration not stated),-14.3% (active),-76.6% (active),-54.9% (active),-64.1% (active),-92% (active),-28.5% (active),-14.4% (active),-96.9% (active),-9.16% (active),-59.6% (active),-3.97% (active),-13.4% (active),-79.8% (active),-35.7% (active),-46.5% (active),90%,-15.5% (active),-10.7% (active)
COc1ccc(NC(=O)c2ccc(/C=C/C(=O)c3ncc[nH]3)cc2)cc1,35.2%,3.59% (active),75%,56.1%,18.8%,92.3%,78.2%,26.9%,102%,97.6%,79.8%,70.8%,48.4%,88.8%,86.3%,86.8%,29.1%,–
Clc1ccc2c(NCCNc3nc(N4CCCCC4)nc4ccccc34)ccnc2c1,-30.1% (active),-28% (active),-23.2% (active),13.2%,-81.7% (active),9.71% (active),-90.7% (active),-83.6% (active),-79.2% (active),-61.8% (active),32.9%,-2.91% (active),-97.6% (active),-32.5% (active),-72.8% (active),75.8%,0.574% (active),7.69% (active)
